# “And” between values parts separate entries of the source, which are not always exact repeats. Equal values may be shown once. Where a name gives a salt, the structure may show the parent alone.
# Tests used:
# Assay in all cases: cell viability relative to vehicle control; higher = less cytotoxic
# Conditions in all cases: 10 µM
# K562 = test system: K562
# In short: (§1)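 Four leukaemia lines, as CRISPR-edited mutant clones and isogenic wild-type clones, were tested against Selleck bioactive, kinase and epigenetic probe libraries after removal of identity-inconsistent compounds. Cells were exposed to a single 10 µM dose for 48 h, and CellTiter-Glo luminescence was then read. Viability was calculated relative to the on-plate vehicle control.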
# MARIMO = test system: MARIMO
# In short: as §1
# MOLM14 = test system: MOLM14
# In short: as §1
# OCI-AML2 = test system: OCI-AML2
# In short: as §1
SMILES,cell viability (K562; SRSF2 genotype: SRSF2 P95H/wt),cell viability (K562; SRSF2 genotype: SRSF2 wt/wt) [%],cell viability (MARIMO; SRSF2 genotype: SRSF2 P95H/wt) [%],cell viability (MARIMO; SRSF2 genotype: SRSF2 wt/wt) [%],cell viability (MOLM14; SRSF2 genotype: SRSF2 P95H/wt) [%],cell viability (MOLM14; SRSF2 genotype: SRSF2 wt/wt) [%],cell viability (OCI-AML2; SRSF2 genotype: P95H/wt) [%],cell viability (OCI-AML2; SRSF2 genotype: wt/wt) [%]
CC(=O)O[C@@H]1C[C@@]23C[C@@]24CC[C@H](O[C@@H]2OC[C@@H](O)[C@H](O)[C@H]2O)C(C)(C)[C@@H]4CC=C3[C@]2(C)C[C@@H]3OC4(C[C@@H](C)[C@@H]3[C@@]12C)OC(O)C1(C)OC41 (stereo not given in full) [Cimicifugoside],110% and 103%,105,109,111,108,106,99,96
CCOC(=O)C1=C(C)NC(C)=C(C(=O)OCC)C1 [Diludine],99.6% and 92.2%,104,94.3,99.7,104,99.3,99.3,93.9
Cc1nc(=O)c2cc(CN(C)c3ccc(C(=O)N[C@@H](CCC(=O)O)C(=O)O)s3)ccc2[nH]1 [Raltitrexed (Tomudex)],94.9% and 108%,58.7,94.3,105,104,80.6,106,118
Cc1cn([C@H]2O[C@@H](CO)[C@H](O)[C@H]2F)c(=O)[nH]c1=O [Clevudine (Levovir)],91.2% and 95.1%,99.5,91.2,92.2,101,97.9,99.6,88.1
CN(CCO)CC(O)Cn1cnc2c1c(=O)n(C)c(=O)n2C (stereo not given) [Xanthinol Nicotinate],99.3% and 90.3%,97.9,98.2,105,95.4,97.7,73.7,90.5
CC#CC(=O)N1CCC[C@H]1c1nc(-c2ccc(C(=O)Nc3ccccn3)cc2)c2c(N)nccn12 [Acalabrutinib (ACP-196)],93.2% and 96.6%,94.1,101,113,95.4,100,90.2,96.9
Cc1ccc(S(=O)(=O)Nc2nc3ccccc3nc2Nc2ccc3nsnc3c2)cc1 [XL147 analogue],95.3% and 101%,105,97.6,104,99.2,98.7,101,94.5
Cc1[nH]c(/C=C2\C(=O)Nc3ccc(F)cc32)c(C)c1C(=O)NCCN1CCCC1 [Toceranib phosphate],97.4% and 103%,94.5,64,53.4,5.66,7.09,11.6,19.6
CC1(C)CC[C@]2(C)CC[C@]3(C)C(=CC[C@@H]4[C@@]5(C)CC[C@@H](O)[C@](C)(C(=O)O)[C@@H]5CC[C@]43C)[C@@H]2C1,97.6% and 95.5%,97.8,97.8,108,102,103,94.4,96.1
Fc1ccc(C(c2ccc(F)cc2)N2CCN(C/C=C/c3ccccc3)CC2)cc1 [Flunarizine 2HCl],67.8% and 82.2%,72.8,50.4,37.9,46.8,60.7,28.7,26.7
Cc1ccccc1N1CCN(CCc2nnc3n2CCCC3)CC1 [Dapiprazole Hydrochloride],103% and 96%,93.2,97.7,110,97,102,96.4,97.1
N/N=c1\[nH][nH]/c(=N\N)c2ccccc12 [Dihydralazine sulphate],93.9% and 93.2%,95.5,95.3,94.3,106,103,93,95.4
COc1cc2c(cc1OC)-c1cc3ccc(OC)c(OC)c3c[n+]1CC2 [Palmatine chloride],82.8% and 81.3%,75.1,81,93,82.6,86,81.9,80.9
C[S+]([O-])c1ccc(-c2nc(-c3ccc(F)cc3)c(-c3ccncc3)[nH]2)cc1 (stereo not given),96.3% and 94.8%,88.4,110,113,109,99.9,109,102
Nc1ncnc2c1ncn2[C@@H]1O[C@H](CO)C[C@H]1O [Cordycepin],94.3% and 102%,89.3,90.4,99,102,102,94.1,112
CC(C)=CC(O)C/C(C)=C/COc1c2ccoc2cc2oc(=O)ccc12 (stereo not given) [Notopterol],72.4% and 82.5%,76.1,64.7,57.1,71.2,56.4,51.5,43
O=c1c(-c2ccc(O)cc2)coc2c([C@@H]3O[C@H](CO)[C@@H](O)[C@H](O)[C@H]3O)c(O)ccc12 [Puerarin (Kakonein)],109% and 101%,97.2,98.6,101,102,102,96.4,102
C=CS(=O)(=O)NC1CCN(C(=O)CNc2cc(I)c(Cl)cc2OC)CC1 [K-Ras(G12C) inhibitor 9],22.4% and 31%,82.8,36.4,81.1,60.6,84.1,22.1,30
C[C@@H](O[C@H]1OCCN(Cc2nn(P(=O)(O)O)c(=O)[nH]2)[C@H]1c1ccc(F)cc1)c1cc(C(F)(F)F)cc(C(F)(F)F)c1 [Fosaprepitant dimeglumine salt],52.4% and 55.7%,57,53.1,52.6,60.9,65,52.4,58
CCCCc1ccc(O)cc1O [4-Butylresorcinol],99.6% and 85.8%,91.2,90.6,102,86.5,93.8,85.7,88.9

SMILES,cell viability (K562; SRSF2 genotype: SRSF2 P95H/wt),cell viability (K562; SRSF2 genotype: SRSF2 wt/wt) [%],cell viability (MARIMO; SRSF2 genotype: SRSF2 P95H/wt) [%],cell viability (MARIMO; SRSF2 genotype: SRSF2 wt/wt) [%],cell viability (MOLM14; SRSF2 genotype: SRSF2 P95H/wt) [%],cell viability (MOLM14; SRSF2 genotype: SRSF2 wt/wt) [%],cell viability (OCI-AML2; SRSF2 genotype: P95H/wt) [%],cell viability (OCI-AML2; SRSF2 genotype: wt/wt) [%]
CCc1c2c(nc3ccc(OC(=O)N4CCC(N5CCCCC5)CC4)cc13)-c1cc3c(c(=O)n1C2)COC(=O)[C@]3(O)CC [Irinotecan HCl Trihydrate (Campto)],59.7% and 76.8%,63.1,6.18,6.47,15.1,4.24,3.79,2.87
CC1(C)[C@@H](OC(=O)CCC(=O)O)CC[C@]2(C)[C@H]3C(=O)C=C4[C@@H]5C[C@@](C)(C(=O)O)CC[C@]5(C)CC[C@@]4(C)[C@]3(C)CC[C@@H]12 [Carbenoxolone disodiuM],95.9% and 92.2%,88,96.2,99,91.8,96.7,89.3,103
OC[C@@H](O)[C@@H](O[C@@H]1O[C@H](CO)[C@H](O)[C@H](O)[C@H]1O)[C@H](O)[C@@H](O)CO [Lactitol],101% and 92.3%,98.9,94.4,100,99.8,101,91,95.1
CCCCC(=O)O[C@]1(C(=O)CO)[C@@H](C)C[C@H]2[C@@H]3CCC4=CC(=O)C=C[C@]4(C)[C@@]3(F)[C@@H](O)C[C@@]21C [Betamethasone valerate (Betnovate)],94.9% and 101%,94.8,96.9,110,90.8,93.7,94.5,116
O=C(Nc1ccc(Br)cc1)c1c(O)cccc1O [Resorantel],17.7% and 15.3%,19.6,38.7,39.3,17.5,11.8,4.86,14.2
CC(CCC(=O)NCCS(=O)(=O)O)C1CCC2C3C(O)CC4CC(O)CCC4(C)C3CCC12C (stereo not given) [Taurochenodeoxycholic acid],104% and 101%,99.3,103,108,104,104,109,97.8
C[C@H](Cc1cc2c(c(C(N)=O)c1)N(CCCO)CC2)NCCOc1ccccc1OCC(F)(F)F [Silodosin],81.7% and 88.2%,87.5,86.2,85.6,87.2,89.5,74.7,80
Nc1ncnc2c1C(=O)N(c1ccc([C@H]3CC[C@H](CC(=O)O)CC3)cc1)CCO2,107% and 104%,110,105,107,105,105,108,123
C[C@@H]1[C@H](O)[C@@H](C)/C=C/C=C/C=C/C=C/C=C/C=C/C=C/[C@H](O[C@@H]2O[C@H](C)[C@@H](O)[C@H](N)[C@@H]2O)C[C@@H]2O[C@](O)(C[C@@H](O)C[C@@H](O)[C@H](O)CC[C@@H](O)C[C@@H](O)CC(=O)O[C@H]1C)C[C@H](O)[C@H]2C(=O)O [Amphotericin B],97.4% and 101%,104,110,103,93.9,101,126,110
NC(=O)c1ccc(OCCCN2CC3CCCC3C2)cc1 (stereo not given),102% and 107%,104,106,98,100,101,114,98
Cc1nc(Nc2ncc(C(=O)Nc3cc(NC(=O)c4cccc(C(F)(F)F)c4)ccc3C)s2)cc(N2CCN(CCO)CC2)n1,11.4% and 16%,20.1,50,63,12.2,13.8,55.5,57.3
C/C1=C\CC[C@]23O[C@H]2[C@@H](OC3=O)c2c(C)coc2C1 [Linderane],109% and 104%,112,104,99.6,117,108,103,101
O=C(Nc1ccc(Br)cc1)c1ccc(Br)c(S(=O)(=O)NCc2ccccc2)c1,83.5% and 88.7%,86.8,88.5,93.7,96.9,96,76.2,76
C[C@H]1[C@H](C)CC[C@]2(C(=O)O[C@@H]3O[C@H](CO[C@@H]4O[C@H](CO)[C@@H](O[C@@H]5O[C@@H](C)[C@H](O)[C@@H](O)[C@H]5O)[C@H](O)[C@H]4O)[C@@H](O)[C@H](O)[C@H]3O)CC[C@]3(C)C(=CC[C@@H]4[C@@]5(C)C[C@@H](O)[C@H](O)[C@@](C)(CO)[C@@H]5[C@H](O)C[C@]43C)[C@H]12 [Madecassoside],106% and 105%,103,99.8,111,97.8,106,99.9,110
Cc1cc(C)c2c(c1)[C@@H](N(Cc1cc(C(F)(F)F)cc(C(F)(F)F)c1)c1nnn(C)n1)CCCN2C[C@H]1CC[C@H](C(=O)O)CC1,89% and 90.3%,90.1,104,114,95.4,98.7,101,116
COc1ccc(-c2nc3cc(C4=NNC(=O)CC4C)ccc3[nH]2)cc1 (stereo not given) [Pimobendan (Vetmedin)],59.4% and 65.2%,68.4,65.5,57.5,68,83.6,89.3,84.4
C[C@H]1[C@H](C)CC[C@]2(C(=O)O)CC[C@]3(C)C(=CC[C@@H]4[C@@]5(C)CC[C@H](O)C(C)(C)[C@@H]5CC[C@]43C)[C@H]12 [Ursolic acid (Malol)],96.5% and 93.7%,90.6,87.2,102,98.2,97,81.4,92.8
NC(N)=N/N=C/c1c(Cl)cccc1Cl [Guanabenz (WY-8678) Acetate],81.4% and 86.5%,84,83.3,83.3,84.1,86.5,89.6,88.1
Nc1nc(NCCNc2ncc(-n3ccnc3)c(-c3ccc(Cl)cc3Cl)n2)ccc1[N+](=O)[O-],110% and 106%,99.1,125,132,109,115,131,148
CC(C)n1c([C@H](C)Nc2ncnc(N)c2C#N)cc2cccc(-c3ccc(=O)n(C)c3)c2c1=O,71.2% and 78.7%,68.5,46.7,34,20.9,22.6,5.13,19.1
